Laboratory results taken from PubChem BioAssay (NCATS).
Results filed as inconclusive are left out. Values without a mark were called inactive. Calls follow the shape of the dose curve; as a rule, active = well fitted activation curve with a large enough effect; inconclusive = small, poorly fitted or top-dose-only effect; inactive = no such curve, though single readings can be large or run the other way.

Test: Validation screen for small molecules that induce genotoxicity in human embryonic kidney (HEK293T) cells expressing luciferase-tagged ELG1 (AID 493106); also: 0% is about no effect
Conditions: luminescence; series mostly up to 46.1 µM; activity change, positive = ELG1 induction: at the top concentration
Source text: NIH Molecular Libraries Probe Production Network [MLPCN]
NIH Chemical Genomics Center [NCGC]
Assay Provider: Kyungjae Myung, NHGRI, NIH
Keywords: MLPCN, qHTS, NCGC, genotoxicity, cancer
Cancer cells divide rapidly compared to normal cells in the body. During cell division, cancer cells need to duplicate their genome by DNA replication. The failure of genome duplication leads to cancer cells' death. Therefore, inhibitors of DNA replication could specifically kill cancer cells. Based on this concept, many chemotherapeutic agents were developed and have been used to treat cancer patients. However, there are a limited number of agents available in the clinical setting, and some of those that do exist have low efficacy and severe side effects. Therefore, if we can find the compounds that effectively block DNA replication either by directly damaging DNA or by inhibiting other cellular mechanisms, the options for cancer treatment will be broadened. With this in mind, we developed a quantitative high-throughput ELG1-luciferase reporter gene assay. Since the level of human ELG1 protein is enhanced in response to genetic stresses, increases in luciferase activity can be used to identify compounds that cause genetic stress.
For genotoxicity screening, 2,000 cells in 5 uL/well were dispensed into white, solid-bottom 1536-well plates using a solenoid-based dispenser. Following transfer of 23 nL compound or DMSO vehicle by a pin tool, the plates were incubated 16 hr at 37 °C and 5% CO2. 5 ul ONE-Glo (Promega) was then added to each plate and following a 30 min incubation at room temperature, luciferase activity was quantified on a ViewLux CCD-based plate reader.

Q: For `CC[C@@H]1Cc2cc(O)ccc2C2=C1c1ccc(O)cc1C[C@H]2CC`, which “activity change, positive = ELG1 induction” value (“activity change” for short) is on record?
A: Its value is -14.9%.

Q: Which “activity change” value does the source give for `NC1(C(=O)O)CC1` here?
A: Its value is -5%.

Q: Which “activity change” value does the source give for `OCC1NCC(O)C(O)C1O` (stereo not given) here?
A: The value was -7.7%.

Q: For `Oc1ccc(/C=C/c2ccc(/C=C/c3ccc(O)cc3)c(Br)c2)cc1`, which “activity change” value is on record?
A: The value was -0.782%.

Q: For `Nc1ncnc2c1nc(Br)n2C1OC2COP(=O)(O)O[C@@H]2C1O` (stereo not given in full), which “activity change” value is on record?
A: The value was 5.51%.

Q: Which “activity change” value does the source give for `O=c1[nH]ccc2c(O)cccc12` here?
A: Its value is -6.98%.

Q: With `Cc1cc2c(cc1Cl)N(C(=O)Nc1ccnc3ccccc13)CC2` as the molecule, how does the “activity change” value read?
A: Its value is 0.572%.

Q: Which “activity change” value does the source give for `COc1cc(N)c(Cl)cc1C(=O)OCCN1CCCCC1` here?
A: Its value is -4.72%.

Q: For `O=C1C2C=CC=CC2=NC(=S)N1CCN1CCC(=C(c2ccc(F)cc2)c2ccc(F)cc2)CC1` (stereo not given), which “activity change” value is on record?
A: The value was -11.2%.

Q: With `O=C(O)C1=CCCNC1` as the molecule, how does the “activity change” value read?
A: The value was 0.241%.

Q: With `Fc1ccc(CN(C2=NCCN2)c2c(Cl)cccc2Cl)cc1` as the molecule, how does the “activity change” value read?
A: Its value is -13.4%.

Q: With `CN1CCN(c2nc3cc(C(F)(F)F)ccc3n3cccc23)CC1` as the molecule, how does the “activity change” value read?
A: Its value is -11.3%.

Q: Which “activity change” value does the source give for `C/C(=C\c1ccc(C(=O)O)cc1)c1ccc2c(c1)C(C)(C)CCC2(C)C` here?
A: The value was 1.59%.

Q: Which “activity change” value does the source give for `CC1CCN(CC[C@H]2CCCN2S(=O)(=O)c2cccc(O)c2)CC1` here?
A: Its value is -3.04%.

Q: For `O=C(O)C1CCCNC1` (stereo not given), which “activity change” value is on record?
A: The value was 1.96%.

Q: For `N[C@@H](CS(=O)O)C(=O)O`, which “activity change” value is on record?
A: Its value is -4.3%.

Q: With `Cn1c(=O)[nH]c2ncn(C)c2c1=O` as the molecule, how does the “activity change” value read?
A: The value was -6.35%.

Q: Which “activity change” value does the source give for `CN1CCc2cc(Cl)c(O)cc2[C@@H](c2ccccc2)C1` here?
A: The value was -6.77%.

Q: With `O=C1Nc2ccc(I)cc2/C1=C/c1cc(Br)c(O)c(Br)c1` as the molecule, how does the “activity change” value read?
A: The value was -6.74%.

Q: Which “activity change” value does the source give for `Oc1cc(O)c2c(c1)O[C@H](c1ccc(O)c(O)c1)[C@@H](O)C2` here?
A: The value was -5.54%.

Q: For `NCCCCN=C(N)N`, which “activity change” value is on record?
A: The value was -5.63%.

Q: Which “activity change” value does the source give for `NCCC1CCCC(CCN)N1` (stereo not given) here?
A: The value was -3.76%.

Q: With `CC(C)NC[C@H](O)COc1cccc2ccccc12` as the molecule, how does the “activity change” value read?
A: The value was -4.15%.

Q: For `NC/C=C\C(=O)O`, which “activity change” value is on record?
A: The value was -5.9%.

Q: Which “activity change” value does the source give for `C#CC(N)CCC(=O)O` (stereo not given) here?
A: The value was -4.51%.

Q: With `N=C(N)SCCc1cnc[nH]1` as the molecule, how does the “activity change” value read?
A: The value was -8.34%.

Q: With `CC(C)(C)NCC(O)COc1cccc2[nH]c(=O)[nH]c12` (stereo not given) as the molecule, how does the “activity change” value read?
A: The value was -0.271%.

Q: For `NC1(C(=O)O)CCc2cc(C(=O)O)ccc21` (stereo not given), which “activity change” value is on record?
A: Its value is -5.42%.

Q: With `NC1CCN(O)C1=O` (stereo not given) as the molecule, how does the “activity change” value read?
A: The value was -6.08%.

Q: Which “activity change” value does the source give for `Oc1ccc(Cn2cc[nH]c2=S)cc1` here?
A: The value was -7.13%.

Q: Which “activity change” value does the source give for `N[C@H]1CONC1=O` here?
A: The value was -2.74%.

Q: For `COc1cc(CC(=O)O)ccc1O`, which “activity change” value is on record?
A: The value was -2.62%.

Q: With `N[C@@H](CCC(=O)N[C@H](CSN=O)C(=O)NCC(=O)O)C(=O)O` as the molecule, how does the “activity change” value read?
A: Its value is -2.86%.

Q: For `Cc1cccc(C(=O)NCN2CCN(c3ccccc3C#N)CC2)c1`, which “activity change” value is on record?
A: Its value is -8.25%.

Q: For `C=CCN1CCc2c(cc(O)c(O)c2Cl)C(c2ccccc2)C1` (stereo not given), which “activity change” value is on record?
A: The value was 0.812%.

Q: Which “activity change” value does the source give for `CCCn1c(=O)c2c(ncn2C)n(CCC)c1=O` here?
A: The value was -6.14%.

Q: For `C=CCN1CCc2c(cc(O)c(O)c2Br)[C@@H](c2ccccc2)C1`, which “activity change” value is on record?
A: Its value is -0.211%.

Q: For `Cc1cc(Cn2cnc3c2C[C@@H](C(=O)O)N(C(=O)C(c2ccccc2)c2ccccc2)C3)ccc1N`, which “activity change” value is on record?
A: Its value is -2.86%.

Q: Which “activity change” value does the source give for `[Li+]` here?
A: The value was -7.13%.

Q: Which “activity change” value does the source give for `O=C(O)C1=CCNCC1` here?
A: Its value is -8.31%.
